Measured values taken from PubChem BioAssay AID624133 (Broad Institute, 2012).
Among all 1,600 compounds or so, about 1,300 (81%) were called active. The rule behind the calls is not given here. So high a share suggests a set chosen from earlier hits. The list is a sample of the results. Results with a measured potency or affinity are listed apart.

test: control 3'UTR Renilla luciferase suppression, dose response, counter-screen for Shn3 inhibitor project, cell-based, Clone20-Shn3RL, cherry-picked (AID 624133); conditions: Clone20-Shn3RL cells, Renilla luciferase luminescence, 24 h; at 35 µM (top of the series) unless noted;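 note: 0% = neutral control wells and -100% = positive control wells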

Row | SMILES | activity change, negative = inhibition [%]
1 | CCOC(=O)C1CCN(c2cc3c(cc2NC(=O)c2ccccc2Br)n(C)c(=O)n3C)CC1 | -4.54
2 | COc1ccc(NC(=O)CCOc2cc(C)ccc2C)cc1S(=O)(=O)N1CCCCC1 | 267
3 | COc1cc(OC)cc(C(=O)OCC(=O)Nc2ccc(F)cc2F)c1 | 11.1
4 | CCOc1ccc(Br)cc1C1=CC(=O)C[C@H](c2ccc(OC)cc2)C1 | 133
5 | COc1ccc(-c2cc3nc(C)n(N)c(=O)c3s2)cc1 | 13
6 | CCSc1nnc(NC(=O)c2nc(S(=O)(=O)Cc3ccc(F)cc3)ncc2Cl)s1 | -75
7 | c1ccc(-c2cc(CSc3nc4ccccc4[nH]3)on2)cc1 | -121
8 | COc1ccccc1-n1c(SCC(=O)Nc2cc(C)on2)nc2c(c1=O)SCC2 | 58.3
9 | CSCCC(NC(=O)c1ccccc1)C(=O)OCC(=O)N(C)CCC#N (centres undefined) | 16.7
10 | CN(CC(=O)Nc1ccccc1Cl)C(=O)c1cccc(S(=O)(=O)N2CCN(c3ccccc3)CC2)c1 | -11.9
11 | Cc1cc(C(=O)COc2cccnc2[N+](=O)[O-])c(C)n1-c1ccccc1 | -74.4
12 | CNS(=O)(=O)c1cccc(C(=O)OCc2cc(C(C)=O)ccc2OC)c1 | 329
13 | COc1ccc(OC)c(NC(=O)c2cc(-c3cc(F)ccc3OCC3CCCO3)n[nH]2)c1 (centres undefined) | 26.4
14 | Cc1ccccc1N/C(=N/S(=O)(=O)c1ccccc1)c1ccc(F)cc1 | 55.6
15 | CCC12CN(S(=O)(=O)c3ccc(C)cc3)CC(CC)(CN(S(=O)(=O)c3ccc(C)cc3)C1)C2=O | 154
16 | COc1ccc(C(O)c2nc(-c3cccc(F)c3)cs2)cc1 (centres undefined) | 45.8
17 | O=C(c1n[nH]c(=O)c2ccccc12)N1CCN(C2c3ccccc3-c3ccccc32)CC1 | -59.1
18 | CCOc1ccc(NS(=O)(=O)c2cc(C(=O)NCCN3CCOCC3)ccc2C)cc1 | 360
19 | Cc1ccc(NC(=O)NCCCN2CCOCC2)cc1 | -95.8
20 | O=C(Cc1ccccc1)NCCS(=O)c1ccc(Cl)cc1 (centres undefined) | 58.3
21 | CC(C)(CNC(=O)c1ccc(Cl)c(S(=O)(=O)N2CCc3ccccc3C2)c1)N1CCOCC1 | -44.4
22 | CCN(CC)S(=O)(=O)c1ccc(N2CCOCC2)c(NC(=O)c2nn(C(C)C)c(=O)c3ccccc23)c1 | -4.17
23 | Cc1ccc(OC(=O)CCC(=O)Oc2ccc(C)cc2C)c(C)c1 | 70.8
24 | CC(C)C[C@@H](CO)N(Cc1ccccc1)S(=O)(=O)N(Cc1ccccc1)[C@H](CO)CC(C)C | -80
25 | O=C(Nc1ccccc1)Nc1cc(OCC(F)(F)F)cc(OCC(F)(F)F)c1 | 0
26 | O=C(NCCCn1ccnc1)C(=O)NCC1OCCCN1S(=O)(=O)c1ccccc1 (centres undefined) | 8.33

Row | SMILES | activity change, negative = inhibition [%]
27 | Cc1ccc(S(=O)(=O)NCc2ccncc2)cc1C | 25
28 | CC(=O)N1CCOc2cc(S(=O)(=O)NCc3ccc(F)cc3)c(C)cc21 | 179
29 | Cc1cc(S(=O)(=O)NCc2ccncc2)c(C)cc1Br | 275
30 | COCc1nn2c(N)c(C#N)cnc2c1-c1ccccc1 | 16.7
31 | CC(=O)OCC(=O)[C@@]1(O)CC[C@H]2[C@@H]3CCC4=CC(=O)CC[C@]4(C)[C@H]3C(=O)C[C@@]21C | 12.2
32 | CC(NNC(=S)N1CCN(c2ccccn2)CC1)c1nccc2ccccc12 (centres undefined) | 300
33 | Cc1c(C)c2ccc(OCC(=O)Nc3ccccn3)c(C)c2oc1=O | 107
34 | Cc1ccc(S(=O)(=O)NCCc2cc3ccc(C)cc3[nH]c2=O)cc1 | 33.6
35 | Cc1cc(C(=O)COC(=O)c2ccccc2O)c(C)n1Cc1cccs1 | -4.54
36 | CN=C1c2cc3cc(OC)ccc3n2CCN1Cc1ccccc1 | 64.3
37 | COc1ccc(OC)c(NC(=O)CN(Cc2ccc(F)cc2)C2CCCCC2)c1 | -40
38 | CC(C)(C)c1nc(NCCN2CCOCC2)c2nnn(Cc3ccccc3Cl)c2n1 | -45.5
39 | CCC(C)[C@H]1CNC(=S)N1CCc1cc(C(F)(F)F)cc(C(F)(F)F)c1 (some centres undefined) | 177
40 | CCN(CC)C(=O)C1CCCN(c2ccc([N+](=O)[O-])cc2[N+](=O)[O-])C1 (centres undefined) | 58.3
41 | C[C@]12CC[C@H](O)CC1=CCC1C2CC[C@@]2(C)C1CCC21OCCO1 (some centres undefined) | 16.7
42 | Cc1cc(-n2c(C)cc(C(=O)CSc3nncn3C)c2C)no1 | -18.2
43 | CCOc1ccc2nc(SC3CC(=O)N(c4ccc(C)cc4)C3=O)sc2c1 (centres undefined) | 30
44 | Cc1ccc(CNC(=O)c2ccc3c(=O)c(O)c(-c4ccc(C)cc4)[nH]c3c2)cc1 | -14.3
45 | CCc1c(O)nc(SCC(=O)Nc2ccccc2)n(-c2ccccc2)c1=O | 80
46 | CN(C(=O)CSc1nc(-c2cccs2)nc2ccccc12)C1CCS(=O)(=O)C1 (centres undefined) | -119
47 | CCN(CC)Cc1c(O)ccc2c1O/C(=C\C=C\c1ccccc1)C2=O | 60
48 | O=C(NCCc1ccccc1)c1ccc2c(c1)OCCO2 | -2.38
49 | COc1ccc2c(c1OC)C(=O)N1c3ccccc3C(=O)N(c3ccccc3F)C21 (centres undefined) | 87.5
50 | CSc1nnc(-c2ccco2)n1-c1ccccc1 | 31.8
51 | CC(C)N1CCN(c2ccc(OCC3COC(Cn4cncn4)(c4ccc(Cl)cc4Cl)O3)cc2)CC1 (centres undefined) | 0
52 | COc1c(CC=C(C)C)cc(C2CC(=O)c3c(O)cc(O)cc3O2)cc1CC=C(C)C (centres undefined) | 50

Row | SMILES | activity change, negative = inhibition [%]
53 | Nc1nc(N)c2cc(S(=O)(=O)c3ccc4ccccc4c3)ccc2n1 | 16.7
54 | C[C@@H]1CN([C@H](C)CO)C(=O)CCCn2nncc2CO[C@H]1CN(C)S(=O)(=O)c1ccc2c(c1)OCCCO2 | -47.9
55 | O=C(NCCNC(=O)Oc1cccc2ccccc12)Oc1cccc2ccccc12 | 41.7
56 | COc1cc(OC)c(OC)cc1CCC(C)NCCC(c1ccccc1)c1ccccc1 (centres undefined) | -33.3
57 | Cc1ccc(C)c(N2CCN(S(=O)(=O)c3ccc4[nH]c(=O)ccc4c3)CC2)c1 | 4.54
58 | CC1(Cc2ccc(OC(F)(F)F)cc2)C(=O)Nc2c(Cl)ccc(Cl)c21 (centres undefined) | 30
59 | Cc1csc(=O)n1CC(=O)OCC(=O)c1c(N)n(C)c(=O)n(C)c1=O | 10
60 | COc1ccc(CC(=O)Nc2ccncc2Cl)cc1 | -54.2
61 | O=[N+]([O-])c1cccc(S(=O)(=O)NCc2ccncc2)c1 | 14.3
62 | NS(=O)(=O)c1ccc(CNC(=S)NC(=O)c2ccco2)cc1 | 40.3
63 | Cc1ccc(-c2nc(-c3ccccn3)no2)cc1 | -90.9
64 | c1ccc(-c2noc(-c3ccc4ccccc4c3)n2)nc1 | -2.38
65 | CCOC(=O)c1c(NC(=O)c2nn(CC)cc2Br)sc(C)c1C | 16.7
66 | CN(C)c1ccc(/C=C/c2ccc3ccccc3n2)cc1 | 117
67 | Fc1ccccc1N1CCN(Cc2nc(-c3ccccc3)no2)CC1 | -87.1
68 | O=C(Nc1ccc([N+](=O)[O-])cc1)C(=O)Nc1cccc(C(=O)O)c1 | 43.3
69 | COc1ccc(NS(=O)(=O)c2ccc(-c3cnc(C4CC4)o3)cc2)cc1OC | 40
70 | Cc1oc(=O)c(NC(=O)c2ccc(Cl)cc2)cc1C(=O)c1ccccc1 | -75
71 | O=C(CN1C(=O)c2ccccc2S1(=O)=O)c1ccc(Cl)cc1Cl | -103
72 | O=C(CN1C(=O)c2ccccc2S1(=O)=O)c1ccc2c(c1)OCCCO2 | -16.7
73 | CC1CCN(C(=O)c2ccc(N3C(=O)C4CCC(C)CC4C3=O)cc2)CC1 (centres undefined) | 27.8
74 | CCN(CC)C(=O)[C@H]1C[C@H](CC(=O)NC/C=C(\C)CCC=C(C)C)C(=O)N2CCc3c([nH]c4cc(CCC(=O)N(C)C)ccc34)[C@]12C | -16.7
75 | O=C(Nc1nc(-c2ccccc2)cs1)C1CCCCN1S(=O)(=O)c1ccccc1 (centres undefined) | -104
76 | COc1ccc(C(=O)NNC(=O)c2cccc(S(=O)(=O)N3CCOCC3)c2)cc1 | 19.6
77 | O=C(O)C1(Nc2ccccc2Cl)CCCC1 | -15
78 | Cc1cc(C(=O)Cn2cnc3cc(F)ccc3c2=O)c(C)n1C1CC1 | -16.7

Row | SMILES | activity change, negative = inhibition [%]
79 | Cc1ccc(C(=O)Nc2ccc3c(c2)C(=O)N(CC2CCCO2)C3=O)cc1 (centres undefined) | 80
80 | CC(C)NCC(O)COc1cccc2ccccc12 (centres undefined) | -29
81 | COc1ccc(S(=O)(=O)N2CCOCC2)cc1NC(=O)COC(=O)CC1CC2CCC1C2 (centres undefined) | 50
82 | COc1cc(NS(=O)(=O)c2ccc(C)cc2C)cc(OC)c1OC | -27.3
83 | CCCC(c1nnnn1Cc1ccc(OC)cc1)N1CCN(c2ccccc2)CC1 (centres undefined) | 117
84 | C=CCOC(=O)C1=C(C)N=C2SCCC(=O)N2C1c1cccs1 (centres undefined) | -29.2
85 | CCO[C@@H]1OC(C(=O)NC2CC2)=C[C@H](c2coc3ccccc3c2=O)[C@H]1CCCO | 120
86 | Cc1ccc(S(=O)(=O)N2CCCCC2)cc1NS(=O)(=O)c1ccccc1F | 200
87 | COc1ccccc1C(=O)Nc1nc2ccccc2[nH]1 | 43.3
88 | CN(C)c1ccc(/C=C/c2nc3ccccc3s2)cc1 | 27.8
89 | COc1ccc(N(C)C(=O)c2ccc3snnc3c2)cc1 | -52.1
90 | O=C1CCc2cccc(O)c2N1 | -23.2
91 | Cc1c(CCOC(=O)CC23CC4CC(CC(C4)C2)C3)sc[n+]1CC(=O)c1ccc(Br)cc1 | -59.3
92 | CN(C)CCN1C(=O)c2cccc3cc([N+](=O)[O-])cc(c23)C1=O | 310
93 | CSc1cccc(NC(=O)N2CCCC(CNS(=O)(=O)Cc3ccccc3)C2)c1 (centres undefined) | 62.5
94 | CCN(CC)c1ccc2c(c1)oc(=O)c1c(Cl)cc(=O)oc12 | -33.3
95 | Cc1cccc(N2CCN(C(=S)Nc3ccc4nc(N5CCN(C)CC5)cc(C)c4c3)CC2)c1C | 22.7
96 | O=c1c2ccccc2c(C=Nc2ccccc2O)c(O)n1-c1nccs1 | -2.5
97 | Cc1ccc(-c2cn3cc(C)ccc3n2)cc1 | 10
98 | CC(C)CC(NC(=O)c1ccc(Cl)cc1)C(=O)OCC(=O)c1ccc2c(c1)NC(=O)CO2 (centres undefined) | -16.7
99 | CN1CCN(c2ccc(-c3ccc4ccccc4n3)cc2)CC1 | -31.9
100 | CC(C)(C)n1nnnc1C(c1cccs1)N1CCCC2(CCCCC2)C1 (centres undefined) | 54.2
101 | O=C(CSc1nc(C(F)(F)F)cc(=O)[nH]1)N1CCCC1 | 231
102 | CC(=O)N(CCc1ccccc1)c1ccc2c(c1)C1CC2CCN1C(=O)OCc1ccccc1 (centres undefined) | -90.9
103 | COc1ccc(NS(=O)(=O)c2cccc(NC(=O)c3ccc(S(=O)(=O)N4CCCCCC4)cc3)c2)cc1 | 11.9
104 | COc1ccc(NS(=O)(=O)c2ccc(N3CCOCC3)c(N)c2)cc1 | -21.1
